# Biological target: LRRC15
# Assay: pooled miR-30 sensor sort-seq; sequence = guide strand
# Conditions: shRNA
# Further: reference of the scale not given here.
row,Sequence,sensor-assay potency score (higher = more potent)
1,TAGTCAGATCAGTGTAGTCTTC,-1.03
2,AACAGCAACGTTGACATTGATG,-1.31
3,TTGAGGTTGCTGCACTGGGAGA,-1.66
4,TTGCTGAAGACATTGTCGGGTA,0.015
5,TTGAGTTCAGTGATGTGCGTGT,0.975
6,TCTTGCAGCAGCAACAGCCGAC,-0.387
7,TTGTTGGACAGGTAGAGTCTCT,-0.632
8,TTCTTCTCAATCCTCAGGGCGA,-1.09
9,TAACCTAGGCTGGTTGAGCAGG,-0.94
10,TTGAGCAGGAGCCAGTTGCGGA,-0.932
11,TTGGACAGGTAGAGTCTCTGGA,0.0615

# Biological target: LRRC19
# Assay: as above
# Conditions: shRNA
row,Sequence,sensor-assay potency score (higher = more potent)
1,TTACTGTATTTGAACCTGCTTG,-0.499
2,TATGTAACTGTCAACTACCGAG,-0.747
3,TAAACTGTAGTGATCCTGCATT,-0.636
4,TTTGATATTGTAGCTCTGCAGG,-1.09
5,TTGATTATGAGGACTCAGCAAA,-0.795
6,TATGTCTGTAGAACTCTTGTGT,0.236
7,TTCTGCTTCATGCTCTTCCAGG,-0.767
8,TATAGTAACATCTTTCTTGATA,-0.839
9,TAACTGTCAACTACCGAGGAGT,-0.999
10,TTATGTAAGATAGTAACCTTGT,0.182
11,TTCATGAATAATTTAGACCTTT,-0.134

# Biological target: LRRC1
# Assay: as above
# Conditions: shRNA
row,Sequence,sensor-assay potency score (higher = more potent)
1,TCTGTTGACAGCACGCTCGTTC,0.237
2,TTGCCTGTGACACCTCTGCAGG,-1.09
3,TTTCTGTAAGAACTAACTCAGT,-0.926
4,TAGTTTTCCAATGCCATCCGGA,-0.337
5,TTGACAGCACGCTCGTTCCAGG,-1.01
6,TTTTCTGTAAGAACTAACTCAG,-0.115
7,TTTTGTTTGAGTCCAGTCCTTT,-0.559
8,TCTCTTGACAAGTAGGTTCAGA,-0.443
9,TTCTTCTAGTCTTCGCAGCTGG,-0.37
10,TTTCGTAATTTGACTAGCTGGA,0.0536
11,TAGCTGGAAAAATTGCTCGGGC,-0.498
12,TTCTAGTCTTCGCAGCTGGGTA,-0.92

# Biological target: LRRC45
# Assay: as above
# Conditions: shRNA
row,Sequence,sensor-assay potency score (higher = more potent)
1,TGACTGATCTGGTTGTTGCGGA,0.13
2,ATGCTGGTCATCTCCTGCCTGG,-1.52
3,TTGGCAGCAGACAAGTCTCTGA,-0.793
4,TTCTGCAGGAAGCTCGCCCTCT,-0.654
5,TGCAGCTTCCTGCTGCTCCAGC,-1.24
6,TTGAGAGCGTTGATGATGGAGT,-0.215
